Binding signal data for 7 sequences are collected here from paper PMC7862700, “An all-to-all approach to the identification of sequence-specific readers for epigenetic DNA modifications on cytosine”.

What all share (assay): DAPPL (digital affinity profiling via proximity ligation, sequencing); 10 mM Tris-HCl pH 7.5, 50 mM NaCl, 1 mM DTT, 4% glycerol, room temperature, 30 min; GST-TFs on glutathione beads, 16-mer random dsDNA library, 0.1% formaldehyde crosslink after washing; high values mean tight binding
Conditions in all cases: protein: recombinant; tags: N-terminal GST; dsDNA, one strand shown

The target of one assay is T1, FLI1 (Homo sapiens, UniProt Q01543 1-452).
T1 sequence: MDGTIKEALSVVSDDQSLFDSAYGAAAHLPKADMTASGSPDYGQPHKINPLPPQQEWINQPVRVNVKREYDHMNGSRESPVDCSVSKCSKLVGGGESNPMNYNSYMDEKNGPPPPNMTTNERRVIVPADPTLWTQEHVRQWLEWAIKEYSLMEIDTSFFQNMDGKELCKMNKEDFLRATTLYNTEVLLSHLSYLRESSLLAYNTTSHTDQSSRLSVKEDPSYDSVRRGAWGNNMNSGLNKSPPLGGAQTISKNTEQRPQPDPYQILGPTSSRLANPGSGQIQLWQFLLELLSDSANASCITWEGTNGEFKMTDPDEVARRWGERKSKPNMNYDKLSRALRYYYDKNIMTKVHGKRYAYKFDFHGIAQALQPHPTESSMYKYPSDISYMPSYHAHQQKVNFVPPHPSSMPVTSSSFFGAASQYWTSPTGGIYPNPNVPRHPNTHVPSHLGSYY
In outline: (§1)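 Binding signal is defined as a hexamer's read frequency for one factor over its frequency for the tag-only sample. To obtain reads, GST-fused human transcription factors were expressed in yeast, captured on glutathione beads, barcoded with DNA and pooled with that sample. Pools met 200 nmole of a 16-mer random double-stranded DNA library in Tris/NaCl/DTT/glycerol buffer for 30 min at room temperature before washing, 0.1% formaldehyde crosslinking, proximity ligation (BsaI/T4 ligase, 1 h, 37 °C), PCR and Illumina NextSeq500 sequencing.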

For the next assay, the target named is T2, ELK1 (Homo sapiens, UniProt P19419 1-428).
T2 sequence: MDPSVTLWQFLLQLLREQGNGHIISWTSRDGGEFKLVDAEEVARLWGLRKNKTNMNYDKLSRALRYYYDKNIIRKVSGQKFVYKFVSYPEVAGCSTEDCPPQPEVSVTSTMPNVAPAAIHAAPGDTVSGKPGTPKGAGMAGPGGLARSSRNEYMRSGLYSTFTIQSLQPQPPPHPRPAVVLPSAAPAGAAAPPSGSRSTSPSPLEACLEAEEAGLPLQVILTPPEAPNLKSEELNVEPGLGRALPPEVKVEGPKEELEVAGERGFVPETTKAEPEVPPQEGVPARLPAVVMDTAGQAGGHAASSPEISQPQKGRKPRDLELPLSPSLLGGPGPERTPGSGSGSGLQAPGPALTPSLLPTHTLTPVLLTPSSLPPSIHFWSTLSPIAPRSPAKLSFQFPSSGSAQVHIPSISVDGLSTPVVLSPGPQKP
In short, it runs like this:
as §1

Another assay has as its target T3, GABPA (Homo sapiens, UniProt Q06546 1-454).
T3 sequence: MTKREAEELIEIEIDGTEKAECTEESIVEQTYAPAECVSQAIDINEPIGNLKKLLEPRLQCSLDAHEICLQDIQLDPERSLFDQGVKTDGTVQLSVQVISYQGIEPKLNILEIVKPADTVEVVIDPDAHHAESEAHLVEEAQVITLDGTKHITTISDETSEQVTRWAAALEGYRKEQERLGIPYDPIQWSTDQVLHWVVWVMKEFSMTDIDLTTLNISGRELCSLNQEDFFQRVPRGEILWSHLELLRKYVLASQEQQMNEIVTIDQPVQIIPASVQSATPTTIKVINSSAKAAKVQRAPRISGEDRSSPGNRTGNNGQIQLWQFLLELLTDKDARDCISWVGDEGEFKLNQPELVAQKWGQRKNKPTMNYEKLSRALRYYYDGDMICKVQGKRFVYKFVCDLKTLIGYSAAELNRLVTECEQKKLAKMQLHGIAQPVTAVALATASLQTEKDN
In short, it runs like this: as §1

For the next assay, the target named is T4, ERG (Homo sapiens, UniProt P11308 1-479).
T4 sequence: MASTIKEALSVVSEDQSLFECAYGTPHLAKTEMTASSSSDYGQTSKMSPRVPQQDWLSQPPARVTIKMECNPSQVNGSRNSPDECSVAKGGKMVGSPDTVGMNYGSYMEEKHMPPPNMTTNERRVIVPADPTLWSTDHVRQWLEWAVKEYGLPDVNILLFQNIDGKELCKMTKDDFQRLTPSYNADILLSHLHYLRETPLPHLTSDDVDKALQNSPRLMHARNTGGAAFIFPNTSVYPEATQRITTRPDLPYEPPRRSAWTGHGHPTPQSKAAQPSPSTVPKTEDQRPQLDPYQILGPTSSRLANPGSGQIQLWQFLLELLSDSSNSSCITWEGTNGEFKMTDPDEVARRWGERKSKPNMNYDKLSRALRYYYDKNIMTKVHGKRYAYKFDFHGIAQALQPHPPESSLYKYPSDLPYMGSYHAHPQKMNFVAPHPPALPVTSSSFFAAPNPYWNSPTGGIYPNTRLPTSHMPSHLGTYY
In outline: as §1

Another assay addresses ELF1 (Homo sapiens, UniProt P32519 1-619). In outline: as §1
A further assay has as its target T5, EHF (Homo sapiens, UniProt Q9NZC4 1-300).
T5 sequence: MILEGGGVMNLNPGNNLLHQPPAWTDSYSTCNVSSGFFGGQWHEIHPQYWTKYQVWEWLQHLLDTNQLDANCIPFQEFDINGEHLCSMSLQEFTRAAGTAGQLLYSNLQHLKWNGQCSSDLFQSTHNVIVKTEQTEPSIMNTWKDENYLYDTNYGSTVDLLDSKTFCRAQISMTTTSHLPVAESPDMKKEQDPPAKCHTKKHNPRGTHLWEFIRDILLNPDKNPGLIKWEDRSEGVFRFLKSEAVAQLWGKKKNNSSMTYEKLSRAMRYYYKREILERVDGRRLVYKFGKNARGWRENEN
In outline:
as §1

Another assay addresses SPI1 (Homo sapiens, UniProt P17947 1-270). In short, it runs like this: as §1
The target in the next assay is SPIB (Homo sapiens, UniProt Q01892 1-262). In outline:
as §1

Another assay concerns the target T6, ELK3 (Homo sapiens, UniProt P41970 1-407).
T6 sequence: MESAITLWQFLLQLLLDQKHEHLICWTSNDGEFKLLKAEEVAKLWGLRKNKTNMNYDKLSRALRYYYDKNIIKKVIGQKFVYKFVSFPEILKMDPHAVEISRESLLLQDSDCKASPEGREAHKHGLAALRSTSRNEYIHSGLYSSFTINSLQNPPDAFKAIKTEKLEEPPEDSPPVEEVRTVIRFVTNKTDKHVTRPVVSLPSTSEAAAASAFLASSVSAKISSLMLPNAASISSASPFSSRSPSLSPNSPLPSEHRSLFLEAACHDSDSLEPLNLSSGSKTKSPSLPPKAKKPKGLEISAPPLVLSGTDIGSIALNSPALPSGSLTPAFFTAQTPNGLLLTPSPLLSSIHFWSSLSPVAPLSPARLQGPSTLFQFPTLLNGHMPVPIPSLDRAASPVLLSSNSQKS
In outline:
as §1

Sequence of SPIB (Q01892 whole entry): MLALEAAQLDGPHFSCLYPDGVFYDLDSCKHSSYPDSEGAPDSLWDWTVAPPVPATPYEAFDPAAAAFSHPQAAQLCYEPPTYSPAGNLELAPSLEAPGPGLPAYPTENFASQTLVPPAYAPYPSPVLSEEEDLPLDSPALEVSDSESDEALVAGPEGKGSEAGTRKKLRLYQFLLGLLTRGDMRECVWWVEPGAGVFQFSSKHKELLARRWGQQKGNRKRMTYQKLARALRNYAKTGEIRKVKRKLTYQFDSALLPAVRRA
Sequence of ELF1 (P32519 whole entry): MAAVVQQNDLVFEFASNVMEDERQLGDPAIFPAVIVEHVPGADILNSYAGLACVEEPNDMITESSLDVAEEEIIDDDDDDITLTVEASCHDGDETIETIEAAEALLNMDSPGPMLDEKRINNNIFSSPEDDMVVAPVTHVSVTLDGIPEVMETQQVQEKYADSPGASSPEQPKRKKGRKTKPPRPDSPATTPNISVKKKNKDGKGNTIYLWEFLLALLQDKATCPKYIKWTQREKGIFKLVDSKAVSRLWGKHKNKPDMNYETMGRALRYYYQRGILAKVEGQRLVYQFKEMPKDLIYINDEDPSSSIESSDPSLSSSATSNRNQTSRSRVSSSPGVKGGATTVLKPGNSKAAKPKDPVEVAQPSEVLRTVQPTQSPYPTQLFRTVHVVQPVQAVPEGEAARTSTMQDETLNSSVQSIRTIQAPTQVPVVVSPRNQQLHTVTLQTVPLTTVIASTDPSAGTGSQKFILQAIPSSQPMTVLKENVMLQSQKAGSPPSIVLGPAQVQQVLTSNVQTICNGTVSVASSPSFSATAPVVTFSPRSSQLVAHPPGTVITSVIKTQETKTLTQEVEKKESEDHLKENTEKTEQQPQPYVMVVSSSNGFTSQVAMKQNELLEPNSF

Take TTAAAA: the binding signal in the assay with FLI1 was 1.19 fold enrichment (6-mer frequency, TF over GST control); with ELK1, 1.15 fold enrichment (6-mer frequency, TF over GST control); with GABPA, 1.19 fold enrichment (6-mer frequency, TF over GST control); in the assay with ERG, 1.15 fold enrichment (6-mer frequency, TF over GST control); with ELF1, 1.22 fold enrichment (6-mer frequency, TF over GST control); with EHF, 1.16 fold enrichment (6-mer frequency, TF over GST control). Further, the binding signal is 1.33 fold enrichment (6-mer frequency, TF over GST control) with SPI1; 1.23 fold enrichment (6-mer frequency, TF over GST control) in the assay with SPIB; 1.22 fold enrichment (6-mer frequency, TF over GST control) in the assay with ELK3.

With CCTTAG, the binding signal with FLI1 was 1.3 fold enrichment (6-mer frequency, TF over GST control); in the assay with ELK1, 1.3 fold enrichment (6-mer frequency, TF over GST control); with GABPA, 1.18 fold enrichment (6-mer frequency, TF over GST control); with ERG, 1.24 fold enrichment (6-mer frequency, TF over GST control); with ELF1, 1.27 fold enrichment (6-mer frequency, TF over GST control); with EHF, 1.3 fold enrichment (6-mer frequency, TF over GST control). Moreover, the binding signal was 1.21 fold enrichment (6-mer frequency, TF over GST control) in the assay with SPI1; 1.34 fold enrichment (6-mer frequency, TF over GST control) in the assay with SPIB; 1.23 fold enrichment (6-mer frequency, TF over GST control) with ELK3.

With TTCCTT, the binding signal in the assay with FLI1 is 1.88 fold enrichment (6-mer frequency, TF over GST control); with ELK1 it was 1.79 fold enrichment (6-mer frequency, TF over GST control); with GABPA, 1.84 fold enrichment (6-mer frequency, TF over GST control); with ERG, 2.11 fold enrichment (6-mer frequency, TF over GST control); in the assay with ELF1, 1.96 fold enrichment (6-mer frequency, TF over GST control); with EHF, 2.02 fold enrichment (6-mer frequency, TF over GST control). The binding signal was 2.25 fold enrichment (6-mer frequency, TF over GST control) in the assay with SPI1; 2.01 fold enrichment (6-mer frequency, TF over GST control) in the assay with SPIB; 2.09 fold enrichment (6-mer frequency, TF over GST control) with ELK3.

Turning to TTTATA, the binding signal in the assay with FLI1 is 1.32 fold enrichment (6-mer frequency, TF over GST control); with ELK1, 1.27 fold enrichment (6-mer frequency, TF over GST control); with GABPA, 1.36 fold enrichment (6-mer frequency, TF over GST control); in the assay with ERG, 1.29 fold enrichment (6-mer frequency, TF over GST control); with ELF1, 1.23 fold enrichment (6-mer frequency, TF over GST control); in the assay with EHF, 1.4 fold enrichment (6-mer frequency, TF over GST control). Further, the binding signal with SPI1 was 1.34 fold enrichment (6-mer frequency, TF over GST control); in the assay with SPIB it was 1.33 fold enrichment (6-mer frequency, TF over GST control); with ELK3, 1.28 fold enrichment (6-mer frequency, TF over GST control).

In the case of ATTCGA, the binding signal was 1.3 fold enrichment (6-mer frequency, TF over GST control) in the assay with FLI1; 1.22 fold enrichment (6-mer frequency, TF over GST control) with ELK1; 1.37 fold enrichment (6-mer frequency, TF over GST control) with GABPA; 1.33 fold enrichment (6-mer frequency, TF over GST control) with ERG; 1.41 fold enrichment (6-mer frequency, TF over GST control) in the assay with ELF1; 1.29 fold enrichment (6-mer frequency, TF over GST control) in the assay with EHF. Moreover, the binding signal in the assay with SPI1 was 1.32 fold enrichment (6-mer frequency, TF over GST control); with SPIB, 1.38 fold enrichment (6-mer frequency, TF over GST control); with ELK3 it was 1.25 fold enrichment (6-mer frequency, TF over GST control).

In the case of TACCTC, the binding signal with FLI1 was 1.25 fold enrichment (6-mer frequency, TF over GST control); with ELK1 it was 1.29 fold enrichment (6-mer frequency, TF over GST control); with GABPA, 1.33 fold enrichment (6-mer frequency, TF over GST control); with ERG, 1.19 fold enrichment (6-mer frequency, TF over GST control); in the assay with ELF1 it was 1.25 fold enrichment (6-mer frequency, TF over GST control); with EHF it was 1.2 fold enrichment (6-mer frequency, TF over GST control). The binding signal with SPI1 was 1.27 fold enrichment (6-mer frequency, TF over GST control); in the assay with SPIB, 1.21 fold enrichment (6-mer frequency, TF over GST control); in the assay with ELK3 it was 1.27 fold enrichment (6-mer frequency, TF over GST control).

In the case of ACTGCT, the binding signal is 1.44 fold enrichment (6-mer frequency, TF over GST control) with FLI1; 1.45 fold enrichment (6-mer frequency, TF over GST control) with ELK1; 1.29 fold enrichment (6-mer frequency, TF over GST control) in the assay with GABPA; 1.29 fold enrichment (6-mer frequency, TF over GST control) in the assay with ERG; 1.35 fold enrichment (6-mer frequency, TF over GST control) with ELF1; 1.41 fold enrichment (6-mer frequency, TF over GST control) with EHF. Moreover, the binding signal is 1.46 fold enrichment (6-mer frequency, TF over GST control) with SPI1; 1.36 fold enrichment (6-mer frequency, TF over GST control) with SPIB; 1.26 fold enrichment (6-mer frequency, TF over GST control) with ELK3.
